Assay outcomes deposited in PubChem by National Center for Advancing Translational Sciences (NCATS).
Most compounds without a hit are left out; they make up all but 9% or so of the library.
G9a inh = qHTS Assay for Inhibitors of Histone Lysine Methyltransferase G9a. Histone-lysine N-methyltransferase EHMT2 (Homo sapiens), Q96KQ7. G9a H3K9 monomethylation, AlphaScreen, 2 h. Potency, µM (titrated, usually from 102 µM), actives largely listed as inhibitors. actives 8.8% (n = 350,000). AID 504332, 2011; note: nearly all actives have a fitted effect of over 75% in size
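Signal arises when biotinylated H3K9 peptide, once monomethylated, bridges streptavidin donor and antibody-captured acceptor beads. Enzyme at 20 nM was preincubated 15 min with test compounds; peptide 500 nM and SAM 20 uM then reacted for 2 h.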
JMJD2A Tudor inh = qHTS Assay for Inhibitors of JMJD2A-Tudor Domain | AlphaScreen JMJD2A-Tudor / H3K4me3 peptide binding | Potency, µM (top dose mostly 114 µM), usual class: inhibitors | actives 4.4% (n = 390,000) | AID 504339, 2011; note: nearly all actives have a fitted effect of over 50% in size
PLK1 PBD block = qHTS for Inhibitors of PLK1-PDB (polo-like kinase 1 - polo-box domain): Primary Screen; Serine/threonine-protein kinase PLK1 (Homo sapiens), P53350; Potency, µM, usual class: inhibitors; Plk1 PBD binding of FITC phosphopeptide, fluorescence polarization; AID 720504, 2013; actives 2.8% (n = 360,000); note: series mostly up to about 57 µM; nearly all actives have a fitted effect of over 65% in size
BAZ2B inh = qHTS Assay for Inhibitors of BAZ2B | Potency, µM (series often up to 114 µM), usual class: inhibitors | Bromodomain adjacent to zinc finger domain protein 2B (Homo sapiens), Q9UIF8 | actives 4.4% (n = 360,000) | AID 504333, 2011 | AlphaScreen BAZ2B-H3K14Ac peptide displacement; note: nearly all actives have a fitted effect of over 60% in size
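AlphaScreen displacement of biotin-H3(5-23)K14Ac peptide (50 nM final) from BAZ2B (50 nM final) in PBS pH 7.4, 0.01% Tween-20; complex preformed 30 min RT, then compounds (top 110 uM) 30 min RT, beads 20 min dark.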
ALOX12 inh = Primary qHTS assay for inhibitors of human arachidonate 12S-lipoxygenase (ALOX12): Round 2 | actives 1.1% (n = 580,000) | AID 1671190, 2021 | purified 12hLO, xylenol orange hydroperoxide absorbance | Potency, µM (doses to about 108 µM), usual class: inhibitors
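Purified human 12hLO at 150 nM in 25 mM Hepes, 0.01% Triton X-100, pH 7.0, preincubated 15 min at room temperature with compound. Reaction started with 40 uM arachidonic acid, 30 min at room temperature. Hydroperoxide measured by Fe-xylenol orange, 573/405 nm absorbance ratio.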
HP1b binding inh = HTS for Inhibitors of HP1-beta Chromodomain Interactions with Methylated Histone Tails; AlphaScreen HP1-beta / biotin-H3K9me3 peptide binding; Potency, µM (top dose mostly 114 µM), actives largely listed as inhibitors; actives 0.56% (n = 390,000); AID 540317, 2011; note: nearly all actives have a fitted effect of over 70% in size
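AlphaScreen: HP1-beta (50 nM) preformed 30 min with biotin-H3(1-18)K9me3 peptide (50 nM) in PBS pH 7.4, 0.01% Tween-20. Compound added for 30 min at RT, then streptavidin donor/nickel chelate acceptor beads (10 ug/mL) for 30 min.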
Numbers stand for hits; . = inactive; ? = inconclusive; / = no result shown; [ ] = dose if it differs, or a comment. Calls come from the whole dose curve; as a rule, active = well fitted curve in the direction sought with a large enough effect; inconclusive = small, poorly fitted or top-dose-only effect, or another doubt; inactive = no such curve, though single readings can be large; an effect the other way counts as inactive or inconclusive.

SMILES	G9a inh	JMJD2A Tudor inh	PLK1 PBD block	BAZ2B inh	ALOX12 inh	HP1b binding inh
CC(=Nc1ccccc1C)C1=C(O)CSC1=O	?	.	.	.	.	.
CCNC(=O)C1CCCN(C(=O)c2cc(OC)c(OC)c(OC)c2)CC1 (stereo unspecified)	/	/	.	/	.	/
CCOC(=O)/C(C)=C1\NC(C)(C)Cc2ccccc21	2.5µM	22µM	.	18µM	16µM	25µM
CCOc1cc(CNCc2ccccc2)ccc1OCc1ccc(Cl)cc1	.[2.33 µM]	.	.	.	?	.
CCc1cc2c(=O)n(CCCOC)c(SCC(=O)Nc3oc(C)c4c(C)n[nH]c(=O)c34)nc2s1	56µM	.	.	.	?	.
CCOc1ccc(N2C(=O)CC(N3CCN(c4ccccc4OC)CC3)C2=O)cc1 (stereo unspecified)	/	.	.	.[0.457 µM]	?	.
CC(=O)N1CCN(S(=O)(=O)c2ccc3c(c2)CC(=O)N3)CC1	.[12.7 µM]	.	.	.	.	.
O=C(CCCN1C(=O)/C(=C/c2cccs2)SC1=S)Nc1ccc(O)c(C(=O)O)c1	45µM	/	/	?	/	/
CC(C)C(=O)NNc1ccccc1	.	.	.	.	.	.
COC(=O)c1ccc(NC(=O)Cn2c([N+](=O)[O-])cnc2C)cc1	/	.	30µM	.	?	.
CCn1nccc1C(=O)N1CCN(c2cc(-c3ccccc3)[nH]n2)CC1	/	/	/	/	.	/
CCNC(=O)[C@@H]1C[C@H](NC(=O)c2cncnc2C)CN1CCCSC	/	/	/	/	.	/
O=C(Nn1c(-c2ccncc2)nc2ccccc2c1=O)c1ccc(Br)cc1	.	.	.	.	.	.
CC(=N\NC(=O)c1ccc([N+](=O)[O-])cc1)/C(=N/O)C(=O)Nc1ccccc1	/	.	.	50.1µM	.	.
COc1ccc(C)cc1NC(=O)C(OC(=O)c1ccc([N+](=O)[O-])o1)c1ccccc1 (stereo unspecified)	?	?	27µM	?	.	?
COCCCNCCCCOc1ccc(Br)cc1Cl	?	22µM	.	?	.	.
CC(=O)NC1C(=O)N(CCN2CCOCC2)c2ccc(Cl)cc21 (stereo unspecified)	31.6µM	12.6µM	.	8.91µM	39.8µM	?
O=C(Nc1nnc(SCCC2OCCO2)s1)C1CC(=O)N(c2ccccc2)C1 (stereo unspecified)	22µM	.	?	.	.	.
COc1cc(C2c3[nH]c4ccccc4c3C[C@@H]3C(=O)N(Cc4ccco4)CC(=O)N23)cc(OC)c1OC (stereo partly specified)	.[2.33 µM]	?	.	.	.	?
Fc1ccc(OCCCCCn2ccnc2)cc1	.	.	.	.	?	.
O=C(CN1CCCC1)OCCCC1CCCCC1	56.2µM	.	.	.	.	.
O=C(Nc1ccc(N2CCCC2)cc1)c1ccc2ccccc2c1	6.3µM	.	.	.	?	.
CN(C)c1cccc2c(/C=N/O)ccc(N(C)C)c12	?	.	.	.	.	.
CC1CCCCC1N1CCN(C(=O)c2cccc(F)c2)CC1 (stereo unspecified)	?	39.8µM	.	?	?	?
CCOc1ccc(NC(=O)c2c(NCc3cccs3)sc3c2CCCCC3)cc1	8.91µM	?	/	?	.	.
SMILES	G9a inh	JMJD2A Tudor inh	PLK1 PBD block	BAZ2B inh	ALOX12 inh	HP1b binding inh
COCc1nnc(NS(=O)(=O)c2ccc(NC(C)=O)cc2)s1	?	.	.	?	.	.
O=C(N/N=C/c1ccc([N+](=O)[O-])o1)c1cc2ccccc2o1	50µM	.	.	.	.	.
C=CCNC(=O)/C(C#N)=C/c1ccccc1[N+](=O)[O-]	?	.	.	.	.	.
NC(CSC(c1ccccc1)(c1ccccc1)c1cccc2ccccc12)C(=O)O (stereo unspecified)	/	56µM	27µM	/	/	?
O=c1[nH]c2ccc(N=Cc3c(O)ccc4cc(Br)ccc34)cc2[nH]1	1.6µM	45µM	?	?	.	.
Cc1c(C(=O)Oc2cccc3ccccc23)cnn1-c1ccccc1	.[12.7 µM]	.	.	.	.	.
CN(C)Cc1c(C(=O)N/N=C/c2ccc(-c3ccccc3)cc2)nnn1-c1nonc1N	.	?	21µM	.	.	.
COc1ccc2[nH]c(C)c(CCN(Cc3cccs3)C(=S)Nc3cccc(F)c3)c2c1	?	?	.	?	/	.
O=C(COc1ccc(-c2nnco2)cc1)N1CCN(S(=O)(=O)c2ccc3ccccc3c2)CC1	.	.	.	.	.	.
CCc1nccn1CCNC(=O)c1cccc(C2CCNC2)c1 (stereo unspecified)	/	/	/	/	.	/
Cc1cc(C)n2c(Nc3c(C)cccc3C)c(-c3ccccn3)nc2n1	/	/	.	/	.	/
O=C(CC1=CCCCC1)N1CCC(C2CCNC2)CC1 (stereo unspecified)	/	/	/	/	40µM	/
CC1CCCC(C)N1CCCNC(=O)C(=O)Nc1ccc2nc3n(c(=O)c2c1)CCCCC3 (stereo unspecified)	/	?	26.7µM	.	.	.
Cc1cc(/C=C2\SC(=S)NC2=O)c(C)n1-c1ccc(O)cc1	/	.[11.4 µM]	.	40µM	28µM	?
C=CCn1c(NCc2ccc3c(c2)OCO3)nc2ccccc21	.	.	.	.	.	.
CNc1nc(Cl)c(SC)c(NCc2cccc(OC)c2)n1	.	?	11µM	.	/	.
CNC(=O)[C@H]1C[C@H](Oc2ccccc2)CN1S(=O)(=O)c1ccc(F)cc1	/	/	/	/	.	/
CCC1Oc2ccc(C)cc2N(CC(=O)N2CCN(c3ccc(F)cc3)CC2)C1=O (stereo unspecified)	45µM	?	.	.	/	.
CCN(CC)c1ccc(NC(=O)CSC(=O)c2ccccc2)cc1	/	?	?	/	.	?
COc1ccc(NC(C)=O)cc1NC(=O)CSc1nnc(-c2ccccc2)n1N	.	.	.	.	.	.
CCCS(=O)(=O)c1nnnn1-c1cccc(OC)c1	?	.	13µM	.	/	.
C(=N\NCc1ccccc1)/c1ccc2nccnc2c1	50µM	.	.	.	.	.
